Test results taken from the supplement of paper PMC6555819.

How the values were obtained:
Experiment in all cases: PBM binding z-score (relative to random genomic background probes); higher = stronger binding; sequences stand for … in GC…GCGATTGACAGCGTAGAATGAAGG
[1] = test system: RARb homodimer (NR concentration 270 nM)
Summary of the method: (§1)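 Scanned fluorescence from custom Agilent 4×180K protein-binding microarrays was regression-normalized. Binding z-scores use random background probes as reference. Ligand-free nuclear receptor dimers were incubated on the arrays for 1 h and detected with antibodies against each partner (one per run).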

[2] = test system: RARg:RXRa (NR concentration 270 nM, RXRa partner concentration 90 nM)
Summary of the method: as §1

[3] = test system: RARg homodimer (NR concentration 270 nM)
Summary of the method: as §1

[4] = test system: RXRa DBDmut IVT, anti-RXR (DBD mutation: RXRa K156A/R161A, NR concentration 90 nM)
Summary of the method: as §1

[5] = test system: RXRa homodimer (NR concentration 180 nM)
Summary of the method: as §1

[6] = test system: THRa:RXRa (NR concentration 90 nM, RXRa partner concentration 90 nM)
Summary of the method: as §1

[7] = test system: THRa homodimer (NR concentration 90 nM)
Summary of the method: as §1

[8] = test system: VDR homodimer (NR concentration 270 nM)
Summary of the method: as §1

Sequence	PBM binding z-score [1]	PBM binding z-score [2]	PBM binding z-score [3]	PBM binding z-score [4]	PBM binding z-score [5]	PBM binding z-score [6]	PBM binding z-score [7]	PBM binding z-score [8]
TTTCCAAGGTGAAGGTCGTTGATCCCTCTGTAGA	2.06	1.51	1.29	0.389	1.95	2.94	1.8	1.37
ACTATTAGTGGAGACGAGGGCAACCGATAGGTTG	0.803	0.333	0.653	0.323	0.276	1.45	-0.218	0.427
CGAACTAGGTCAGAACAGGACAGTAAAGGATGAT	2	2.48	3.35	0.613	1.27	3.43	0.235	0.325
ATCTCTAGGTAAAATTCAGTGAAAGATCGATAGA	-0.326	0.344	0.677	0.391	0.121	0.32	0.151	0.281
TAGCCTGGGTCATGCGGGCCAGTATAGTGTCGGC	2.5	3.64	3.37	-0.265	3.11	2.46	-0.102	0.606
ACTTACGGGTCAACGAGGTAATAGCACGCGTATA	3.07	5.4	5.19	2.15	6.11	4	0.859	1.79
AGAATGAGGTTACCAAAGATCAGGGATACGCTTG	1.07	2.08	1.72	1.22	2.54	2.8	1.06	0.23
ACAGCCAGGTGATGAAGGTAACTCAGGCTATCAT	-0.0957	-0.0664	0.0616	-0.658	0.21	1.1	0.166	-0.584
ATCTCTAGGCAACAAGTTCAGTGAAAGAGAGGAC	1.5	0.455	0.889	0.344	0.308	0.961	0.49	2.1
CGTCCAAGGTCAAGGTTAGTGAAAGAGACTCGAA	4.33	5.94	6.75	3.28	5.75	3.98	2.66	1.85
AGAATGAGGTTGCCAAAGATCAGGGAAACGCTTG	-0.195	0.266	0.336	0.261	0.9	0.855	-0.384	-0.0161
TCTAGCAGGCCAGAGGGACACTCAAGAGGTACGG	0.146	-0.0485	0.179	-0.19	0.112	-0.54	-0.905	-0.834
ACTATTAGTTGAGACGCGGGCAACCGATAGGTTG	-0.0528	0.00918	0.268	0.153	-0.256	-0.0691	-0.769	0.135
GGAACGAGGGCATTCGACTTGATAGCATGGCGAT	0.502	1.11	1.52	3.17	0.731	0.81	-0.453	2.32
TAGCCTAGGTCATTGGGCCGGTATAGTACGCATC	2.86	3.58	4.08	0.933	2.62	2.67	0.961	1.35
TCTAGCATGCCAGAGGGTCACTCAAGAGGTACGG	2.71	2.48	2.22	0.0251	2.7	1.7	-0.281	0.555
CGGACTAGGTCAGAACAGGACAGTGAAGGATGAT	1.79	2.4	2.97	0.496	1.15	3.38	0.402	-0.0539
TGTATTAGTTGAAGGGCAACCGACGAGTCCGTTT	1.63	0.727	1.06	0.401	0.406	0.237	0.213	1.55
CGTCCAAGGTCAGCAGGTCAGTGGAAGCGACGTG	5.03	6.2	6.72	2.48	4.81	3.96	2.37	1.6
CCTACTGGGCCACGAAAGGTCATTGAGTCAGTGA	4.62	4.82	4.58	0.536	5.23	3.79	0.857	1.69
CCGAGTGGGGCATAAGGTTACCATAAGCCAGCCC	1.32	1.46	0.809	-0.545	1.22	2.01	1.09	0.036
CAAACTAGGTCAAAGGTGAAAGTCGAGCCAACCA	3.44	6.43	4.84	2.14	7.81	3.65	1.03	1.05
ATCTCTAGGGAACCAAGTTCAGTGAATGCCGAAC	1.21	0.277	0.53	0.569	0.332	0.497	-0.301	2.58
CCAACTAGGTCAAGGTCAAAGTCGGTTTGTGCCA	5.31	6.08	6.54	3.17	5.72	4.33	4.25	4.39
CCTATCAGGCCAGGGTCACTCAAGCATTTCGCTT	2.88	3.19	2.62	0.325	3.65	3.19	1.36	1.33
GCTAGCAGGCCATGTGGGTCACTCAATGACGGGC	1.65	0.945	1.05	-0.752	0.909	0.759	-0.59	0.0438
CCTCGAAGGACAGAAGGTCAGAGCTGTCCGCTTT	3.54	3.21	2.98	0.128	1.76	1.62	0.0154	0.121
CCTACTGGGCCAAAGGTTATTGATTCCAATGCTC	1.57	2.07	0.739	0.31	2.12	1.13	-0.123	0.0494
